In PubChem BioAssay AID1671194 (National Center for Advancing Translational Sciences (NCATS), 2021):
Among all 140,000 compounds or so, about 240 (0.17%) were called active. Entries that show only a call come without a potency. Another 9% or so got no clear call; they are omitted. Calls follow the shape of the dose curve; as a rule, active = well fitted inhibition curve with a large enough effect; inconclusive = small, poorly fitted or top-dose-only effect; inactive = no such curve, though single readings can be large or run the other way. This excerpt belongs to a sample that is enriched for actives.

Assay: Primary qHTS assay for inhibitors of alpha-synuclein gene (SNCA) expression; also: nearly all actives have a fitted effect of over 45% in size
Conditions: HEK-293 SNCA-luciferase knock-in, luminescence, 24 h; series mostly up to 57.2 µM
Source text: Assay Submitter (PI): Daniel R. Scoles Ph.D.
Department of Neurology, University of Utah, Salt Lake City, Utah
Accumulation of alpha-synuclein is a main underlying pathological feature of Parkinson's disease (PD) and alpha-synucleinopathies, for which lowering expression of the alpha-synuclein gene (SNCA) is a potential therapeutic avenue. Using a cell-based luciferase reporter of SNCA expression we performed a quantitative high throughput screen (qHTS) of 155,885 compounds in dose response. The screening assay was generated using genome editing to insert the luciferase gene downstream and in frame of the SNCA gene in HEK-293 cells (1). A viability counterscreen using GF-AFC was used to eliminate cytotoxic and false positive compounds. After in silico analysis (clustering, removal of frequent hitter nuisance chemotypes), inhibitor compounds from the primary screen were selected for follow up and re-tested at 11-doses in the SNCA-luc cells (luciferase and GF-AFC confirmation), and in CMV-luc expressing cell line to flag general transcriptional repressors.
Described herein are the results of the primary screen for SNCA inhibitors; decrease in luciferase signal (inhibition of the SNCA gene expression) is the desired output for this assay.
1. Dansithong, W., Paul, S., Scoles, D. R., Pulst, S. M., and Huynh, D. P. (2015) Generation of SNCA Cell Models Using Zinc Finger Nuclease (ZFN) Technology for Efficient High-Throughput Drug Screening. PLoS ONE 10, e0136930.
SEQUENCE No. (e.g., 1, 2, 3, etc.); […] (e.g., Cells, Incubation, Reagent, etc.); VALUE; DESCRIPTION
1; Cells; 4 uL; Dispense 1500 HEK-293-SNCA-luc cells/well into Greiner 1536-well white / solid bottom tissue culture treated plate. The plate was covered with metal lids with gas-exchange holes.
2; Incubate; 24 hours; Incubate at 37C, 5% CO2, 95% RH.
3; Compounds; 23 nL; Compounds and controls were transferred via a Kalypsys Pin Tool (Wako USA) equipped with a 1536-slotted pin array. The plate was covered with metal lids with gas-exchange holes.
4; Incubate; 24 hours; Incubate at 37C, 5% CO2, 95% RH.
5; Dispense; 1 uL; Dispense Gly-Phe-7-amino-4-trifluoromethylcoumarin (GF-AFC, prepared at 125 uM in PBS) was added. The plate was covered with metal lids with gas-exchange holes.
6; Incubate; 30 min; Incubate at 37C, 5% CO2.
7; Detector; Fluorescence; Measure fluorescence with ViewLux microplate reader (PerkinElmer) equipped with 405/10 excitation and 540/25 emission filters.
8; Dispense; 3 uL; Dispense ONE-Glo ([…]) lucifase detection reagent was added to each well. Plates were covered with metal lids with gas-exchange holes.
9; Incubate; 15 min; Incubate at room temperature.
10; Detector; Luminescence; Measure luminescence with ViewLux microplate reader (PerkinElmer) equipped with clear filters.
NOTES (numbers refer to sequence above)
1; HEK-293-SNCA-luc were cultured and suspended in phenol-red free DMEM (4.5 g/L glucose, 25 mM HEPES, cat #21063 (Thermo)).
3; Compounds were added to the assay plate in an 11-point intra plate dose response, 1:3 titration in DMSO with a final concentration range of […]. Vehicle-only plates, with DMSO being pin-transferred to every well, were inserted at the beginning of screening runs to confirm expected assay performance. Activity was normalized to wells containing medium only (-100% activity, full inhibition) and SNCA-luc cells treated with DMSO vehicle control (0% activity), contained on the same plate as test samples.
10; Signals were analyzed, and dose-response curves were fit using the Hill equation. Compounds in curve classes -1.1, -1.2, -2.1, -2.2 in the SNCA-luc assay were considered active. Compounds were eliminated from further consideration if also active (curve class -1.1, -1.2, -1.3, -1.4, -2.1, -2.2, -2.3, -2.4) in the GF-AFC cytotoxicity assay.
Potency is read from the fitted curve at half-maximal effect.

Structure (SMILES) | Potency
O=C(NCc1ccccc1)C1CCN(c2nccc(Nc3ccccc3Cl)n2)CC1 | inactive
O=C(NCCc1ccccn1)c1ccc2c(c1)N(S(=O)(=O)c1ccccc1)CC2 | inactive
Cc1ccc(CNC(=O)c2ccc3c(c2)CN(Cc2cccnc2Cl)CCO3)cc1 | inactive
CS(=O)(=O)N(Cc1ccccn1)C1CN(C(=O)NCCc2ccccc2)C1 | inactive
C=CCN(C)C(=O)[C@@H](C)C1CC[C@@]2(C)Cc3sc(NS(=O)(=O)c4ccc(Cl)cc4)nc3[C@@H](C)[C@@H]2[C@H]1O (some centres undefined) | inactive
COc1ccc(Cl)cc1NC(=O)N1CCCC(Cn2cnc3cccnc32)C1 (centres undefined) | inactive
O=C(Cc1ccccn1)N1CCCC(C(=O)N2CCC(c3nc4ncccc4[nH]3)CC2)C1 (centres undefined) | inactive
Cc1ccc(-c2ccccc2CN2CCN(C(=O)NC(C)C)CC2)cc1Cl | inactive
CC1(C)[C@H](Cc2cc(CC3CCCCC3)on2)C[C@@H]1NC1CCOCC1 | inactive
CN(C)c1ccc(CN[C@H]2[C@H](O)[C@@H](N3CCC(Cc4ccccc4)CC3)[C@@H]3OC[C@H]2O3)cc1 | inactive
Cn1cccc1C(=O)N1C[C@@H](COc2ccccc2)[C@H](C(N)=O)C1 | inactive
O=C(NCCc1ccccc1)C1=NO[C@@H]2CN(Cc3ccc(F)cc3)C[C@H]12 | inactive
O=C1[C@@H]2C[C@@H](O)CN2C2(CN(C3CCC3)C2)C(=O)N1Cc1ccccc1 | inactive
C[C@@H](O)[C@H](N)C(=O)N1CCc2onc(-c3cccc4ccccc34)c2C1 | inactive
COc1ccc(CC(=O)N2CC[C@@H](CC(=O)O)[C@@H](CCN(C)c3ccccc3)C2)cc1 | inactive
O=C(NCc1cccc(F)c1)c1c[nH]c2ncccc12 | inactive
O=C1NC(=NC2CCCC2)C2(CCCN(Cc3ccsc3)C2)N1c1cc(F)cc(F)c1 (centres undefined) | inactive
O=C1NCCc2[nH]c(-c3ccncc3)cc21 | 3.41 µM (active)
COCCN1C(=O)N(C)C(=O)C12CCN(Cc1cc(F)ccc1F)C2 (centres undefined) | inactive
Cc1cccc(OCCc2noc(C3CCCN(Cc4ccccc4C#N)C3)n2)c1 (centres undefined) | inactive
CC1=C[C@@H](CNC(=O)Nc2ccccc2)[C@H](C(C)C)C[C@H]1CC(=O)NCCN(C)C | inactive
CN(C)CCc1c[nH]c2ccc(Cn3cncn3)cc12 | 2.71 µM (active)
COc1ccccc1-c1cc(C(=O)NCCSC)nn2cccc12 | inactive
O=C(C1CCC1)N1CCC(O)(c2csc(CN3CCc4ccccc4C3)n2)CC1 | inactive
COc1ccccc1CCC(=O)N1C[C@H](N)C[C@H]1C(=O)NC(C)C | inactive

Structure (SMILES) | Potency
Cc1ccc(-c2noc([C@@H]3C[C@@H](O)CN3Cc3cccc(C#N)c3)n2)cc1F | inactive
CN(Cc1ccccc1)C(=O)CC1CCN(C(=O)CCC2CCCC2)C1 (centres undefined) | inactive
CCN1CCN(C(=O)c2ccc3nnc(-c4ccc(OC(F)(F)F)cc4)n3c2)CC1 | inactive
COc1cccc(CNC(=O)c2cc(-c3cccnc3)nc3c2cnn3C)c1 | inactive
Cc1nonc1CC(=O)NC1CC(=O)N(Cc2cccc3ccccc23)C1 (centres undefined) | inactive
CCCn1c(NCc2ccccc2F)nc2ccccc21 | inactive
Cc1ccc(C(=O)N2CCC(N3CC4CC(C3)[C@H]3CCCC(=O)N3C4)CC2)s1 (some centres undefined) | inactive
COc1ccc(CN2CCN(c3ccccc3)CC2C)c(OC)c1OC (centres undefined) | inactive
CCCNC(=O)C(NC(=O)c1ccccc1C)C1CCN(C(=O)c2ccc(OC)cc2)CC1 (centres undefined) | inactive
COc1ccc(CC(=O)NC2CCN(c3cc(-c4ccccc4)[nH]n3)CC2)cc1 | inactive
O=c1c2nc(-c3ccccc3)ccc2ncn1Cc1ccccc1 | inactive
COc1cc(OC)c(CNC(=O)c2c(C)noc2-c2cc(OC)c(OC)c(OC)c2)c(OC)c1 | inactive
COc1cccc(NC(=O)Nc2ccc3c(c2)N(C)C(=O)c2ccccc2S3)c1 | 20 µM (active)
CCCS(=O)(=O)N1CCC(CCOC)(NC(=O)NCC)CC1 | inactive
O=S(=O)(c1cccc(F)c1)N1CC[C@@H]2COCCN(Cc3cccnc3)[C@@H]2C1 | inactive
COc1ccccc1-c1[nH]nc2ncc(-c3cccc(CO)c3)nc12 | inactive
CC(C)CNC(=O)C1CCCN(c2nccc(Nc3ccccc3F)n2)C1 (centres undefined) | inactive
O=C(NCc1ccc(F)cc1)c1nc(-c2ccccc2)c2ccccn12 | inactive
COC(=O)N1CCN(C(=O)c2cccc(-c3ccccc3OC)c2)CC1 | inactive
CCOc1cccc(CNC(=O)CC2CCCCN(Cc3ccccc3)C2=O)c1 (centres undefined) | inactive
O=C(NCCc1ccccc1)c1ccc2nnc(C3CCCC3)n2c1 | inactive
O=C1NC2(Cc3ccccc31)CN([S+](=O)([O-])c1ccccc1)C2 | inactive
CC(=O)N1CCN(C(=O)c2ccc3nc(-c4ccncc4)oc3c2)CC1 | inactive
O=C1CO[C@H]2CN(C3CCC3)C[C@H]2N1Cc1ccc(OC(F)(F)F)cc1 | inactive
